Measurements from PMC7862700, “An all-to-all approach to the identification of sequence-specific readers for epigenetic DNA modifications on cytosine”.

What was measured:
Assay in all cases: DAPPL (digital affinity profiling via proximity ligation, sequencing); 10 mM Tris-HCl pH 7.5, 50 mM NaCl, 1 mM DTT, 4% glycerol, room temperature, 30 min; GST-TFs on glutathione beads, 16-mer random dsDNA library, 0.1% formaldehyde crosslink after washing; high values mean tight binding
FLI1 = target: T1, FLI1 (Homo sapiens, UniProt Q01543 1-452); conditions: protein: recombinant; tags: N-terminal GST; dsDNA, one strand shown
T1 sequence: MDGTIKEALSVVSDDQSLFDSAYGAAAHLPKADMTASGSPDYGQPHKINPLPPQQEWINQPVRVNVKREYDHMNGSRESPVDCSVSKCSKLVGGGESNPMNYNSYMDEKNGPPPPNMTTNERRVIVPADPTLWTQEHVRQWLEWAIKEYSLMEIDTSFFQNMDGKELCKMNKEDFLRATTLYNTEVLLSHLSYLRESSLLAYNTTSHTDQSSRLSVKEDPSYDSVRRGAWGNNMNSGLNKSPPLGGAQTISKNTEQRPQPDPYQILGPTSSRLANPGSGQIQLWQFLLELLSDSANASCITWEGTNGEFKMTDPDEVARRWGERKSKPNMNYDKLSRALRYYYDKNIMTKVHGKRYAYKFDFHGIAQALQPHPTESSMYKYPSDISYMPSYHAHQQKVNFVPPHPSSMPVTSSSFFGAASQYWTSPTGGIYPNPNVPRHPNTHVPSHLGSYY
Summary of the method: (§1)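 After expression in yeast as GST fusions, human transcription factors were bound to glutathione beads, DNA-barcoded and mixed with a tag-only sample. The pools were incubated with 200 nmole of a 16-mer random double-stranded DNA library in Tris/NaCl/DTT/glycerol buffer (30 min, room temperature), washed and crosslinked with 0.1% formaldehyde. Proximity ligation with BsaI/T4 ligase ran for 1 h at 37 °C, before PCR amplification and sequencing on an Illumina NextSeq500. Binding signal is a hexamer's read frequency for a factor divided by its frequency for the tag-only sample.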

ELK1 = target: T2, ELK1 (Homo sapiens, UniProt P19419 1-428); conditions: protein: recombinant; tags: N-terminal GST; dsDNA, one strand shown
T2 sequence: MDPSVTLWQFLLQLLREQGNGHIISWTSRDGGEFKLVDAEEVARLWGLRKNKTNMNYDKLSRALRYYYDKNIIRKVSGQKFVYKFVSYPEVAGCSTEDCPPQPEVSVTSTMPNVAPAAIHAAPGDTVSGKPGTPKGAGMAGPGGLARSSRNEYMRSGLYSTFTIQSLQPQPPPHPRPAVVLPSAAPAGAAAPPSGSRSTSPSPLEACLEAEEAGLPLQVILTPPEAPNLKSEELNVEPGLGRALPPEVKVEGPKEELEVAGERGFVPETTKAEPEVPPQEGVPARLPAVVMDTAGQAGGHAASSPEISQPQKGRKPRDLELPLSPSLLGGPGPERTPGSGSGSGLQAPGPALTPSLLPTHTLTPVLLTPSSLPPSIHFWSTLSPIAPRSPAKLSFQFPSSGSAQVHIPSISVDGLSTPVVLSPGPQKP
Summary of the method: as §1

GABPA = target: T3, GABPA (Homo sapiens, UniProt Q06546 1-454); conditions: protein: recombinant; tags: N-terminal GST; dsDNA, one strand shown
T3 sequence: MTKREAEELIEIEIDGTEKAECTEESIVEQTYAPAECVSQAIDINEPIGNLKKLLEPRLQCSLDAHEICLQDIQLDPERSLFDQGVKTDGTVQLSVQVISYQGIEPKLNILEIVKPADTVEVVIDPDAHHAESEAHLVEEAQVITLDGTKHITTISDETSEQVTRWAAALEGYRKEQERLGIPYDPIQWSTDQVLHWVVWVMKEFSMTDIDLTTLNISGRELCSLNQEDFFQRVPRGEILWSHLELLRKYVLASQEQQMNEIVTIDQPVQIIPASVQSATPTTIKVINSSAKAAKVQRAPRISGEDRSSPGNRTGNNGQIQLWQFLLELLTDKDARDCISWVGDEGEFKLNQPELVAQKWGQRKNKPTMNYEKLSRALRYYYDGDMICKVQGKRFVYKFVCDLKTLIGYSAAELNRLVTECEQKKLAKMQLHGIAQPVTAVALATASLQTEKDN
Summary of the method: as §1

ERG = target: T4, ERG (Homo sapiens, UniProt P11308 1-479); conditions: protein: recombinant; tags: N-terminal GST; dsDNA, one strand shown
T4 sequence: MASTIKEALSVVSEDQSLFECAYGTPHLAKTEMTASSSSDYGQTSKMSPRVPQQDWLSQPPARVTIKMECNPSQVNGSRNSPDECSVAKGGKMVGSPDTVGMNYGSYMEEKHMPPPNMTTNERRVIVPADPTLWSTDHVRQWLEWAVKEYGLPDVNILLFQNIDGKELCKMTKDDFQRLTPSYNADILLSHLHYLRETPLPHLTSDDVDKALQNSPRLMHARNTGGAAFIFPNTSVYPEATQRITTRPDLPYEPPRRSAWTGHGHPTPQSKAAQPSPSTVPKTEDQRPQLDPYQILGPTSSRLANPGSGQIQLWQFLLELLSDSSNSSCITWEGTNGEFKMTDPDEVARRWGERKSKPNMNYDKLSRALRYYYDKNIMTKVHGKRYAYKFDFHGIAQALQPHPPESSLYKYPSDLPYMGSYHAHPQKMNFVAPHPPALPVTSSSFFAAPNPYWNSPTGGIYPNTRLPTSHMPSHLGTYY
Summary of the method: as §1

ELF1 = ELF1 (Homo sapiens, UniProt P32519 1-619); conditions: protein: recombinant; tags: N-terminal GST; dsDNA, one strand shown
Summary of the method: as §1

EHF = target: T5, EHF (Homo sapiens, UniProt Q9NZC4 1-300); conditions: protein: recombinant; tags: N-terminal GST; dsDNA, one strand shown
T5 sequence: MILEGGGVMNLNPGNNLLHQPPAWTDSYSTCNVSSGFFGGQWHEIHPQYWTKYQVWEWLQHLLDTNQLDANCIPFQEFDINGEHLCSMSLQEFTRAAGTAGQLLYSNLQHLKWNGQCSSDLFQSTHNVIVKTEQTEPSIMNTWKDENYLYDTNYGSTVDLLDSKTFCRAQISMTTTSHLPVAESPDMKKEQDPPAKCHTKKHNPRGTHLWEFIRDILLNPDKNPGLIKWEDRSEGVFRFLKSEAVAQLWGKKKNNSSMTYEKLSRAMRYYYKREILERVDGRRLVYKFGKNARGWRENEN
Summary of the method: as §1

SPI1 = SPI1 (Homo sapiens, UniProt P17947 1-270); conditions: protein: recombinant; tags: N-terminal GST; dsDNA, one strand shown
Summary of the method: as §1

SPIB = SPIB (Homo sapiens, UniProt Q01892 1-262); conditions: protein: recombinant; tags: N-terminal GST; dsDNA, one strand shown
Summary of the method: as §1

ELK3 = target: T6, ELK3 (Homo sapiens, UniProt P41970 1-407); conditions: protein: recombinant; tags: N-terminal GST; dsDNA, one strand shown
T6 sequence: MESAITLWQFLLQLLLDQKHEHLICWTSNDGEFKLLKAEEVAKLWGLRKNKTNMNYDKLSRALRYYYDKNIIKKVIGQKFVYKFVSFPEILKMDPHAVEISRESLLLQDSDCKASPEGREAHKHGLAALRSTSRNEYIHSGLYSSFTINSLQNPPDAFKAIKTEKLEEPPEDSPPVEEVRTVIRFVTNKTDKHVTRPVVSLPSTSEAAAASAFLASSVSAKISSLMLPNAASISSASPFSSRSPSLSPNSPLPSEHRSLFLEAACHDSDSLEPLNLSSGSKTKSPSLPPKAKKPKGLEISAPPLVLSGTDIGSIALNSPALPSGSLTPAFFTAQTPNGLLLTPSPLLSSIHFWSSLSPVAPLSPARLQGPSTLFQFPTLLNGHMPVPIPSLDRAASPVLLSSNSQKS
Summary of the method: as §1

FEV = target: T7, FEV (Homo sapiens, UniProt Q99581 1-238); conditions: protein: recombinant; tags: N-terminal GST; dsDNA, one strand shown
T7 sequence: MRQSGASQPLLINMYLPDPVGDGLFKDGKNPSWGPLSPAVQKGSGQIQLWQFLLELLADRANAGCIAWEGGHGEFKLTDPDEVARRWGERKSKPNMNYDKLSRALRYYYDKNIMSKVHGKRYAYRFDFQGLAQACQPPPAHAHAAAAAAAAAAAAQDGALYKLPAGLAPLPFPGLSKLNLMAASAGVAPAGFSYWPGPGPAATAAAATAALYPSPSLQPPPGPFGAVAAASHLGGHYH
Summary of the method: as §1

ETV5 = ETV5 (Homo sapiens, UniProt P41161 1-510); conditions: protein: recombinant; tags: N-terminal GST; dsDNA, one strand shown
Summary of the method: as §1

HSF1 = HSF1 (Homo sapiens, UniProt Q00613 1-529); conditions: protein: recombinant; tags: N-terminal GST; chain copies: 3; dsDNA, one strand shown
Summary of the method: as §1

SPIC = target: T8, SPIC (Homo sapiens, UniProt Q8N5J4 1-248); conditions: protein: recombinant; tags: N-terminal GST; dsDNA, one strand shown
T8 sequence: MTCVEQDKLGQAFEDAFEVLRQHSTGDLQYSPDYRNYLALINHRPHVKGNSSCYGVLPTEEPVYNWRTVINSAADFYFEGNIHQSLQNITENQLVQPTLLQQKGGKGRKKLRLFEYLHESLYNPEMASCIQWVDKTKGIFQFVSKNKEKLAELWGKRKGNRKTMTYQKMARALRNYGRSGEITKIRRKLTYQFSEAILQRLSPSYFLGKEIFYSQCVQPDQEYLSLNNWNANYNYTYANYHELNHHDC
Summary of the method: as §1

ELF4 = ELF4 (Homo sapiens, UniProt Q99607 1-663); conditions: protein: recombinant; tags: N-terminal GST; dsDNA, one strand shown
Summary of the method: as §1

ELK4 = target: T9, ELK4 (Homo sapiens, UniProt P28324-2 1-405); conditions: protein: recombinant; tags: N-terminal GST; dsDNA, one strand shown
T9 sequence: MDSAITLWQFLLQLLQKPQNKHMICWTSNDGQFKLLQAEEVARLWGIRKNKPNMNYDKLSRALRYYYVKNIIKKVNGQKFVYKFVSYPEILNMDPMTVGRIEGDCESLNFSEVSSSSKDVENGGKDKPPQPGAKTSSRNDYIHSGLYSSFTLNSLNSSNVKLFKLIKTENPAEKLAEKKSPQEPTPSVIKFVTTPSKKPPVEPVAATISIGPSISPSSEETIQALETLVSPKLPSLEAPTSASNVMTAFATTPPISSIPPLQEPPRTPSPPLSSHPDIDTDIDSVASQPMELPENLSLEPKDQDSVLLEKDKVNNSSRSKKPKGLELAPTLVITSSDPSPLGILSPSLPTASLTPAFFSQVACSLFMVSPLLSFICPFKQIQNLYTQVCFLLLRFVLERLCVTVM
Summary of the method: as §1

ETV2 = target: T10, ETV2 (Homo sapiens, UniProt O00321 1-342); conditions: protein: recombinant; tags: N-terminal GST; dsDNA, one strand shown
T10 sequence: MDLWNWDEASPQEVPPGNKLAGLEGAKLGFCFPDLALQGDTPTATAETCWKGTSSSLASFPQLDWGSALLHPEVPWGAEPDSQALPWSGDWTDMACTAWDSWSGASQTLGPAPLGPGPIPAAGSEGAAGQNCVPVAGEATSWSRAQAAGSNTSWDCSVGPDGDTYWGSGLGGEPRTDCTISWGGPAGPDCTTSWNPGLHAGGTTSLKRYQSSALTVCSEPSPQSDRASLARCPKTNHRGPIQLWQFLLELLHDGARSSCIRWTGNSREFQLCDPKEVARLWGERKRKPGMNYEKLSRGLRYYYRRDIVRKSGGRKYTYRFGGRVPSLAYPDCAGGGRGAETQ
Summary of the method: as §1

ELF3 = target: T11, ELF3 (Homo sapiens, UniProt P78545 1-371); conditions: protein: recombinant; tags: N-terminal GST; dsDNA, one strand shown
T11 sequence: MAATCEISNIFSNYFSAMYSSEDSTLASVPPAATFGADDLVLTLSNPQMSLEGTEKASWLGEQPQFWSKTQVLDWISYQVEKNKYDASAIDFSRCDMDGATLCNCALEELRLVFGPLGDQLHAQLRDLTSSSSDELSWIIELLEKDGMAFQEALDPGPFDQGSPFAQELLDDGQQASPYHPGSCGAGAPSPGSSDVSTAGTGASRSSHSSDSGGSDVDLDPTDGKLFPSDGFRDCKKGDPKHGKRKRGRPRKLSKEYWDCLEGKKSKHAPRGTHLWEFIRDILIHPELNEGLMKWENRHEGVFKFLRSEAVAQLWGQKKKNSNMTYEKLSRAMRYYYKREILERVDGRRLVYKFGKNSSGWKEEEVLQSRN
Summary of the method: as §1

CRX = CRX (Homo sapiens, UniProt O43186 1-299); conditions: protein: recombinant; tags: N-terminal GST; dsDNA, one strand shown
Summary of the method: as §1

ETV1 = ETV1 (Homo sapiens, UniProt P50549 1-477); conditions: protein: recombinant; tags: N-terminal GST; dsDNA, one strand shown
Summary of the method: as §1

ETV5, sequence (P41161 whole entry): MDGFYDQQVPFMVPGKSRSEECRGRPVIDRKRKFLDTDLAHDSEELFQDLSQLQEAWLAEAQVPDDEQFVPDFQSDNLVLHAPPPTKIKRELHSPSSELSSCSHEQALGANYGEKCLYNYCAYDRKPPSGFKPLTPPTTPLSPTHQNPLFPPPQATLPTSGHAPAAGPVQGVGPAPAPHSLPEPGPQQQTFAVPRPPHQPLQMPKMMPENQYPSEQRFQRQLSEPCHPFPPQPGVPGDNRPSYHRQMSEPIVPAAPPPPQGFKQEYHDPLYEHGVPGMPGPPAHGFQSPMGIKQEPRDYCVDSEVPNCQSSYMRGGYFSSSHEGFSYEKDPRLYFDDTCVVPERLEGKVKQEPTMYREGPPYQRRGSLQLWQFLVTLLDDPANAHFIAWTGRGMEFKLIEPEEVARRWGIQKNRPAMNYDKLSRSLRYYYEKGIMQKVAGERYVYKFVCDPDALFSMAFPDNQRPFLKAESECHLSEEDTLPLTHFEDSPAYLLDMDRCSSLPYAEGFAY
CRX, sequence (O43186 whole entry): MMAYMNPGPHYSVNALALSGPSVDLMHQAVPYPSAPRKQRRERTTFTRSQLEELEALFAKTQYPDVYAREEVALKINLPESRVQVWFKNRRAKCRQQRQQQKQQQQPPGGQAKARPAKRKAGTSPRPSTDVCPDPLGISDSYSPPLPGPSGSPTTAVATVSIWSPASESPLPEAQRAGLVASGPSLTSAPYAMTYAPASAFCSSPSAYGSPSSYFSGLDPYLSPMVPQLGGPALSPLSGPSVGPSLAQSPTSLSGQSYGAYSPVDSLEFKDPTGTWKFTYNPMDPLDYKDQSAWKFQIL
HSF1, sequence (Q00613 whole entry): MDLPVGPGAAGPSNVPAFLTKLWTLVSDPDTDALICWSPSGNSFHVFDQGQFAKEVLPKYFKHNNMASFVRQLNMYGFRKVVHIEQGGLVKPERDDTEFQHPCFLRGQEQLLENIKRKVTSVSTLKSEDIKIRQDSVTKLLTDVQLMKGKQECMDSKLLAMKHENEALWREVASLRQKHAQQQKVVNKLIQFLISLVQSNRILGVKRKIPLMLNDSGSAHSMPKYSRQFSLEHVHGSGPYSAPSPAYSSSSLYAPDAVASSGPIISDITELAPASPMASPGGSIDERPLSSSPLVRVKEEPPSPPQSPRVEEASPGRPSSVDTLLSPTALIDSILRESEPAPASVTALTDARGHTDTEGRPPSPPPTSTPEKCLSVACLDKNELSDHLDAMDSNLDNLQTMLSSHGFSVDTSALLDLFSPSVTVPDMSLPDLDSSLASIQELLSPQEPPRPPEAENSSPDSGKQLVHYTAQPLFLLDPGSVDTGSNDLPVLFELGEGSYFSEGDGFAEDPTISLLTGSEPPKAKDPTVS
ELF4, sequence (Q99607 whole entry): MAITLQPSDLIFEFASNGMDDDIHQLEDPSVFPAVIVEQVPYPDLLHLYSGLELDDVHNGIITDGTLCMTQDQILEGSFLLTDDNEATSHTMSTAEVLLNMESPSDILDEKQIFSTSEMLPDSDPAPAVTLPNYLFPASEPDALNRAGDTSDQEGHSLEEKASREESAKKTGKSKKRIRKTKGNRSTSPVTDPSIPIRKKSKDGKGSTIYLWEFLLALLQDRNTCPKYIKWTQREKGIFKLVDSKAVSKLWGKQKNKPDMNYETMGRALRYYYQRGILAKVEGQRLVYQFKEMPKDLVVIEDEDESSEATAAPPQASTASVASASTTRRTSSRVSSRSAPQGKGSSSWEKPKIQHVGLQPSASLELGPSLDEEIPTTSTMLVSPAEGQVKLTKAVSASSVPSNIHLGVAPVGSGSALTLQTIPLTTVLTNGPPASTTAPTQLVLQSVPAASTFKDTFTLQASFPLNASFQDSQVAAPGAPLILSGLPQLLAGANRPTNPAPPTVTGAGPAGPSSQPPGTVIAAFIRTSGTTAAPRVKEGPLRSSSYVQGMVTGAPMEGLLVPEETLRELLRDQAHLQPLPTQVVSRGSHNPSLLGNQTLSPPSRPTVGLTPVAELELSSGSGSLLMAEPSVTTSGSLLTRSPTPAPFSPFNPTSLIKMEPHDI
ETV1, sequence (P50549 whole entry): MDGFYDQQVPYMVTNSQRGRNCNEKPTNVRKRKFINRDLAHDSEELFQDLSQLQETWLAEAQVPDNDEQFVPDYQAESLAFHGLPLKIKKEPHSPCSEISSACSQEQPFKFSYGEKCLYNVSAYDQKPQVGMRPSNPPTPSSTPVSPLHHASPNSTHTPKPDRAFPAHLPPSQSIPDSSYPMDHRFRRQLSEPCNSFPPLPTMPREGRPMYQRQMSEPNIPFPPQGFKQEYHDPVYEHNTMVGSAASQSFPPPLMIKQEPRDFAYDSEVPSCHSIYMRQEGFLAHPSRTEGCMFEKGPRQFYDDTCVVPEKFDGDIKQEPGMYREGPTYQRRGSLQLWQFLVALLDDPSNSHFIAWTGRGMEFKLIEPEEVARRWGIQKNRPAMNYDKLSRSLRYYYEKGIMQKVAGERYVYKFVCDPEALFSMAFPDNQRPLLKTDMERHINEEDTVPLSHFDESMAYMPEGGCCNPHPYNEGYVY
ELF1, sequence (P32519 whole entry): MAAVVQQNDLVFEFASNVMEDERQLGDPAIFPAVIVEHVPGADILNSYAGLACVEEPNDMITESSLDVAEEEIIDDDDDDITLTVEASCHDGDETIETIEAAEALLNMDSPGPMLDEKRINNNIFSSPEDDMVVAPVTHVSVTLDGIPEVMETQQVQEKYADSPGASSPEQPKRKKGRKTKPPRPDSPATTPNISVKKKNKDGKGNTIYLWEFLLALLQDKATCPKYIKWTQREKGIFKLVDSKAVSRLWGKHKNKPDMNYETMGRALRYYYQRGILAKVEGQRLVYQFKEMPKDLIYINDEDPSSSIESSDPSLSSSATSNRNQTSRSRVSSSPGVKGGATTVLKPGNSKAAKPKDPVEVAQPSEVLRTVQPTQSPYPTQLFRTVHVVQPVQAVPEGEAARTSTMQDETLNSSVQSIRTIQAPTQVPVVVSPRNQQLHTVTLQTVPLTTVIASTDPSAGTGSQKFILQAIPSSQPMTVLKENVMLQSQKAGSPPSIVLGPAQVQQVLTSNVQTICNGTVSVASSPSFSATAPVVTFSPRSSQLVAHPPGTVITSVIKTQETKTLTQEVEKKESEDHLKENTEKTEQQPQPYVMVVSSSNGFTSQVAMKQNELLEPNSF
SPIB, sequence (Q01892 whole entry): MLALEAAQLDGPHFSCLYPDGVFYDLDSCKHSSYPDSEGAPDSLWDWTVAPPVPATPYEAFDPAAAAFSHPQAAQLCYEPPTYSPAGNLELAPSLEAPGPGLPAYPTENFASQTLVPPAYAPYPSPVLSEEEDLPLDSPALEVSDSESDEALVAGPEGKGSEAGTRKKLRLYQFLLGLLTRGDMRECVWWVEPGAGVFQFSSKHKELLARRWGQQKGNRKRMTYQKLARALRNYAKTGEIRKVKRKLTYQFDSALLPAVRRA

Sequence: AGCTCA
- binding signal (FLI1): 1.07 fold enrichment (6-mer frequency, TF over GST control)
- binding signal (ELK1): 1.1 fold enrichment (6-mer frequency, TF over GST control)
- binding signal (GABPA): 1.15 fold enrichment (6-mer frequency, TF over GST control)
- binding signal (ERG): 1.08 fold enrichment (6-mer frequency, TF over GST control)
- binding signal (ELF1): 1.2 fold enrichment (6-mer frequency, TF over GST control)
- binding signal (EHF): 1.21 fold enrichment (6-mer frequency, TF over GST control)
- binding signal (SPI1): 1.06 fold enrichment (6-mer frequency, TF over GST control)
- binding signal (SPIB): 1.17 fold enrichment (6-mer frequency, TF over GST control)
- binding signal (ELK3): 1.12 fold enrichment (6-mer frequency, TF over GST control)
- binding signal (FEV): 1.08 fold enrichment (6-mer frequency, TF over GST control)
- binding signal (ETV5): 1.1 fold enrichment (6-mer frequency, TF over GST control)
- binding signal (HSF1): 1.22 fold enrichment (6-mer frequency, TF over GST control)
- binding signal (SPIC): 1.08 fold enrichment (6-mer frequency, TF over GST control)
- binding signal (ELF4): 1.16 fold enrichment (6-mer frequency, TF over GST control)
- binding signal (ELK4): 1.27 fold enrichment (6-mer frequency, TF over GST control)
- binding signal (ETV2): 1.25 fold enrichment (6-mer frequency, TF over GST control)
- binding signal (ELF3): 1.11 fold enrichment (6-mer frequency, TF over GST control)
- binding signal (CRX): 1.45 fold enrichment (6-mer frequency, TF over GST control)
- binding signal (ETV1): 1.24 fold enrichment (6-mer frequency, TF over GST control)
